# Target: CaNbp2
# Experiment: SPOT peptide array binding signal intensity (averaged, normalized) (arbitrary units (background-subtracted, floor 0; scale differs between SH3 domains)); higher = stronger binding of the SH3 domain to the peptide
# How it was run: (§1)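 Four yeast species supplied the SH3 domains, which were expressed as GST fusions in E. coli BL21(DE3) and purified on glutathione Sepharose. Incubation with cellulose membranes carrying synthetic 15-mer peptides, cysteines exchanged for serines, ran overnight at 4°C at 10 μg/ml in TBS-based blocking buffer. Binding signal is reported as normalized, background-subtracted spot intensity averaged over replicates, in arbitrary units not shared between domains.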
row,Binder,SPOT peptide array binding signal intensity
1,PIVPSSPAPPLPLSG,4.5

# Target: CaRvs167
# Experiment: as above
# How it was run: as §1
row,Binder,SPOT peptide array binding signal intensity
1,PIVPSSPAPPLPLSG,≤ 0

# Target: CaRvs167-3
# Experiment: as above
# How it was run: as §1
row,Binder,SPOT peptide array binding signal intensity
1,PIVPSSPAPPLPLSG,1

# Target: CaSho1
# Experiment: as above
# How it was run: as §1
row,Binder,SPOT peptide array binding signal intensity
1,PIVPSSPAPPLPLSG,≤ 0

# Target: CaSla1-D1-D2
# Experiment: as above
# How it was run: as §1
row,Binder,SPOT peptide array binding signal intensity
1,PIVPSSPAPPLPLSG,0.5

# Target: CaSla1-D3
# Experiment: as above
# How it was run: as §1
row,Binder,SPOT peptide array binding signal intensity
1,PIVPSSPAPPLPLSG,≤ 0

# Target: ScAbp1
# Experiment: as above
# How it was run: as §1
row,Binder,SPOT peptide array binding signal intensity
1,PIVPSSPAPPLPLSG,≤ 0

# Target: ScBbc1
# Experiment: as above
# How it was run: as §1
row,Binder,SPOT peptide array binding signal intensity
1,PIVPSSPAPPLPLSG,≤ 0

# Target: ScBem1-D1
# Experiment: as above
# How it was run: as §1
row,Binder,SPOT peptide array binding signal intensity
1,PIVPSSPAPPLPLSG,≤ 0

# Target: ScBzz1-D1
# Experiment: as above
# How it was run: as §1
row,Binder,SPOT peptide array binding signal intensity
1,PIVPSSPAPPLPLSG,7.5

# Target: ScBzz1-D2
# Experiment: as above
# How it was run: as §1
row,Binder,SPOT peptide array binding signal intensity
1,PIVPSSPAPPLPLSG,1.5

# Target: ScCyk3
# Experiment: as above
# How it was run: as §1
row,Binder,SPOT peptide array binding signal intensity
1,PIVPSSPAPPLPLSG,≤ 0

# Target: ScFus1
# Experiment: as above
# How it was run: as §1
row,Binder,SPOT peptide array binding signal intensity
1,PIVPSSPAPPLPLSG,≤ 0

# Target: ScHof1
# Experiment: as above
# How it was run: as §1
row,Binder,SPOT peptide array binding signal intensity
1,PIVPSSPAPPLPLSG,≤ 0

# Target: ScHse1
# Experiment: as above
# How it was run: as §1
row,Binder,SPOT peptide array binding signal intensity
1,PIVPSSPAPPLPLSG,≤ 0

# Target: ScLsb1
# Experiment: as above
# How it was run: as §1
row,Binder,SPOT peptide array binding signal intensity
1,PIVPSSPAPPLPLSG,≤ 0

# Target: ScLsb2
# Experiment: as above
# How it was run: as §1
row,Binder,SPOT peptide array binding signal intensity
1,PIVPSSPAPPLPLSG,≤ 0

# Target: ScLsb3
# Experiment: as above
# How it was run: as §1
row,Binder,SPOT peptide array binding signal intensity
1,PIVPSSPAPPLPLSG,≤ 0

# Target: ScLsb4
# Experiment: as above
# How it was run: as §1
row,Binder,SPOT peptide array binding signal intensity
1,PIVPSSPAPPLPLSG,≤ 0

# Target: ScMyo3
# Experiment: as above
# How it was run: as §1
row,Binder,SPOT peptide array binding signal intensity
1,PIVPSSPAPPLPLSG,2720

# Target: ScMyo5
# Experiment: as above
# How it was run: as §1
row,Binder,SPOT peptide array binding signal intensity
1,PIVPSSPAPPLPLSG,3220

# Target: ScNbp2
# Experiment: as above
# How it was run: as §1
row,Binder,SPOT peptide array binding signal intensity
1,PIVPSSPAPPLPLSG,≤ 0

# Target: ScPex13
# Experiment: as above
# How it was run: as §1
row,Binder,SPOT peptide array binding signal intensity
1,PIVPSSPAPPLPLSG,≤ 0

# Target: ScRvs167
# Experiment: as above
# How it was run: as §1
row,Binder,SPOT peptide array binding signal intensity
1,PIVPSSPAPPLPLSG,≤ 0

# Target: ScSho1
# Experiment: as above
# How it was run: as §1
row,Binder,SPOT peptide array binding signal intensity
1,PIVPSSPAPPLPLSG,≤ 0

# Target: ScSla1-D1-D2
# Experiment: as above
# How it was run: as §1
row,Binder,SPOT peptide array binding signal intensity
1,PIVPSSPAPPLPLSG,1

# Target: ScSla1-D3
# Experiment: as above
# How it was run: as §1
row,Binder,SPOT peptide array binding signal intensity
1,PIVPSSPAPPLPLSG,7.5

# Target: SpAbp1-D1
# Experiment: as above
# How it was run: as §1
row,Binder,SPOT peptide array binding signal intensity
1,PIVPSSPAPPLPLSG,≤ 0

# Target: SpBbc1
# Experiment: as above
# How it was run: as §1
row,Binder,SPOT peptide array binding signal intensity
1,PIVPSSPAPPLPLSG,6

# Target: SpBzz1-D1
# Experiment: as above
# How it was run: as §1
row,Binder,SPOT peptide array binding signal intensity
1,PIVPSSPAPPLPLSG,52.5

# Target: SpBzz1-D2
# Experiment: as above
# How it was run: as §1
row,Binder,SPOT peptide array binding signal intensity
1,PIVPSSPAPPLPLSG,1.5

# Target: SpCyk3
# Experiment: as above
# How it was run: as §1
row,Binder,SPOT peptide array binding signal intensity
1,PIVPSSPAPPLPLSG,≤ 0

# Target: SpHof1
# Experiment: as above
# How it was run: as §1
row,Binder,SPOT peptide array binding signal intensity
1,PIVPSSPAPPLPLSG,≤ 0

# Target: SpHof1-2
# Experiment: as above
# How it was run: as §1
row,Binder,SPOT peptide array binding signal intensity
1,PIVPSSPAPPLPLSG,≤ 0

# Target: SpHof1-3
# Experiment: as above
# How it was run: as §1
row,Binder,SPOT peptide array binding signal intensity
1,PIVPSSPAPPLPLSG,≤ 0

# Target: SpHse1
# Experiment: as above
# How it was run: as §1
row,Binder,SPOT peptide array binding signal intensity
1,PIVPSSPAPPLPLSG,7

# Target: SpLsb1
# Experiment: as above
# How it was run: as §1
row,Binder,SPOT peptide array binding signal intensity
1,PIVPSSPAPPLPLSG,≤ 0

# Target: SpLsb4
# Experiment: as above
# How it was run: as §1
row,Binder,SPOT peptide array binding signal intensity
1,PIVPSSPAPPLPLSG,≤ 0

# Target: SpMyo1
# Experiment: as above
# How it was run: as §1
row,Binder,SPOT peptide array binding signal intensity
1,PIVPSSPAPPLPLSG,1220

# Target: SpNbp2
# Experiment: as above
# How it was run: as §1
row,Binder,SPOT peptide array binding signal intensity
1,PIVPSSPAPPLPLSG,≤ 0

# Target: SpPex13
# Experiment: as above
# How it was run: as §1
row,Binder,SPOT peptide array binding signal intensity
1,PIVPSSPAPPLPLSG,1

# Target: SpRvs167
# Experiment: as above
# How it was run: as §1
row,Binder,SPOT peptide array binding signal intensity
1,PIVPSSPAPPLPLSG,3.5

# Target: SpSla1-D1-D2
# Experiment: as above
# How it was run: as §1
row,Binder,SPOT peptide array binding signal intensity
1,PIVPSSPAPPLPLSG,≤ 0

# Target: SpSla1-D3
# Experiment: as above
# How it was run: as §1
row,Binder,SPOT peptide array binding signal intensity
1,PIVPSSPAPPLPLSG,≤ 0

# From the supplement of paper PMC4466140
